# Data published in PubChem BioAssay AID488815 (Broad Institute, 2010).
# Results with a measured potency or affinity are listed apart. Records with an inconclusive call do not appear. Active and inactive are the calls of the source. The rule behind the calls is not given here.
# Target: CAAX prenyl protease 1 (Saccharomyces cerevisiae (strain ATCC 204508 / S288c)) (UniProt P47154)
# Test: yeast CAAX protease Ste24 inhibition – biochemical, S. cerevisiae, plate reader, cherry-pick, dose response (AID 488815)
# Details: series mostly up to 10 µM
# Chain of CAAX prenyl protease 1 (Saccharomyces cerevisiae (strain ATCC 204508 / S288c)) (P47154 whole entry, looked up): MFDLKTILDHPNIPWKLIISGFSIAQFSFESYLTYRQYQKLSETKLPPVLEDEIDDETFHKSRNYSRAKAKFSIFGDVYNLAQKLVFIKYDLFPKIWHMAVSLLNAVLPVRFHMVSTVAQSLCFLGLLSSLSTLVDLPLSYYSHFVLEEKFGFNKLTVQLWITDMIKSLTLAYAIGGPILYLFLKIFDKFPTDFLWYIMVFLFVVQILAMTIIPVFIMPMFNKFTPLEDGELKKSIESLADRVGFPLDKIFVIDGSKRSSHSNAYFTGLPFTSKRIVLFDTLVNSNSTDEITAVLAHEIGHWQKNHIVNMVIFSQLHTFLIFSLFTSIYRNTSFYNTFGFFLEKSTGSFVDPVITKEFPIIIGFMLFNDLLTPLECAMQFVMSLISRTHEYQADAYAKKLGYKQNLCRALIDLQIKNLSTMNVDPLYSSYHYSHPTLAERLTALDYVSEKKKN
row,SMILES,outcome
1,COc1ccc(-n2nc(C(=O)NCC(=O)N3CCC(C)CC3)c3ccccc3c2=O)cc1,inactive
2,CCCCNC(=S)N=Nc1c(O)n(Cc2ccccc2)c2ccccc12,inactive
3,COc1cccc(-c2csc(N3CCN(C(=O)NC45CC6CC(CC(C6)C4)C5)CC3)n2)c1,inactive
4,Cc1cc(N)c2cc(NC(=O)/C=C/c3ccccc3Cl)ccc2n1,inactive
5,CCOc1ccc(-c2c(C(=O)N/N=C/c3cccs3)nnn2-c2nonc2N)cc1,inactive
6,O=C(Nc1cc(S(=O)(=O)N2CCOCC2)ccc1N1CCCC1)c1cnccn1,inactive
7,COc1cccc(C(=O)Nc2nnc(SCC(=O)NC3CCCC3)s2)c1,inactive
8,c1ccc(CNc2nc(N3CCN(Cc4ccccc4)CC3)nc3ccccc23)cc1,inactive
9,CS(=O)(=O)Nc1ccccc1C(=O)NC1CC2CCC1C2 (centres undefined),inactive
10,O=C(C(Cc1ccccc1)N1C(=O)c2ccccc2C1=O)N1c2ccccc2CCc2ccccc21 (centres undefined),inactive
11,O=S(=O)(c1ccccc1)c1nc(-c2ccco2)oc1N1CCCCC1,inactive
12,Nc1c(C(=O)Nc2cccc(C(=O)O)c2)sc2nc3c(cc12)CCCC3,inactive
13,COc1nc(-c2ccccc2)ccc1-c1noc(-c2ccccc2F)n1,inactive
14,O=C(Nc1sc2c(c1C(=O)c1ccc(Cl)cc1)CCCC2)c1cccnc1,inactive
15,CCn1cc(/C=C(\NC(=O)c2ccccc2)C(=O)N2CCOCC2)c2ccccc21,inactive
16,CCOc1ccc(NC(=O)CCSc2ccc(C)cc2)cc1,inactive
17,COc1ccc(C)cc1NC(=O)CN1C(=O)COc2ccc(S(=O)(=O)N3CCOCC3)cc21,inactive
18,COc1ccccc1/C=C/C=N/NC(=O)CN1CCN(S(=O)(=O)c2ccc(C)cc2)CC1,inactive
19,C/C(Cl)=C\Cn1c(O)c(N=NC(N)=S)c2cc(Br)ccc21,inactive
20,COc1cccc(/C=N/NC(=O)c2nnn(-c3nonc3N)c2C(C)C)c1OCc1ccc(F)cc1,inactive
21,Clc1cccc(CN2CCc3c([nH]c4ccccc34)C2)c1Cl,inactive
22,CN(C)S(=O)(=O)c1ccc(NC(=O)/C=C/c2ccccc2Cl)cc1,inactive
23,CC(C)c1c(C(=O)N/N=C/c2cccc3ccccc23)nnn1-c1nonc1N,inactive
24,CC1(c2ccc(OCC#N)cc2)C=C(c2ccc(OCC#N)cc2)n2nc(C(F)(F)F)nc2N1 (centres undefined),inactive
